Screens (PubChem BioAssay)
Compounds with a hit are over-represented: about 2.4% of the library has one in this group of screens.
CR mimetic SO = yeast age-related superoxide inhibition as caloric restriction mimetic. superoxide response (% of plate mean), % at 10 µM. AID 2690. hit rate 0.18% among 330,000. S. cerevisiae aged cells, superoxide DHE fluorescence; stronger effect = lower value;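 active means superoxide response under a set limit, about three screen SD below normal, cut at about 65% in these data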;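 further: yeast aged for seven days with compound at 30 °C before DHE staining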
APOBEC3G inh = blocks human APOBEC3G single-stranded DNA deamination | inhibition, % at 20 µM | Q9HC16 | hit rate 0.28% among 330,000 | recombinant A3G, ssDNA deamination FAM/TAMRA fluorescence;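 active means inhibition of at least 40% at 20 µM, with no more than 30% in the related APOBEC3A deaminase screen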
Target sequence (Q9HC16 whole entry, looked up): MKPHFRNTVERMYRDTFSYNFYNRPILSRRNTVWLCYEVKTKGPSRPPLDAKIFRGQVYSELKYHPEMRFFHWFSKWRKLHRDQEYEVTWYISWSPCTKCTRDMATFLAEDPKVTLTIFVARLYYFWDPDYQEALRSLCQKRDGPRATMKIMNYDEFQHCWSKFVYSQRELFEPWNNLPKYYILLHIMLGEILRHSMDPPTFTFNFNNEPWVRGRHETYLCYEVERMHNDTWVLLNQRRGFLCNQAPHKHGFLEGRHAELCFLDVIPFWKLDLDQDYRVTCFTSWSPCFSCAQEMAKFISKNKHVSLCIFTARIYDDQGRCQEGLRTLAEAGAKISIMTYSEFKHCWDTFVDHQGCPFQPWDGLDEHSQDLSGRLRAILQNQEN
APOBEC3A inh = human APOBEC3A DNA deaminase inhibition | hit rate 0.41% among 330,000 | AID 493011 | recombinant A3A, FAM/TAMRA ssDNA deamination fluorescence | inhibition, % at 20 µM;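 active means at least 40% inhibition at 20 µM here, with at most 30% in a related deaminase screen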
PfG6PD inh = PfG6PD (Plasmodium falciparum) enzyme inhibition; PfGluPho enzyme, NADPH resazurin-diaphorase fluorescence; inhibition, % at 20 µM; hit rate 0.78% among 350,000; AID 504690;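 active means inhibition reaching at least a set limit at 20 µM in the primary screen, cut at about 59% in these data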
PfM18AAP inh = blocks P. falciparum M18 aspartyl aminopeptidase | recombinant PfM18AAP, H-Glu-NHMec fluorogenic cleavage | inhibition, % at 7.35 µM | hit rate 1.2% among 290,000;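 active means inhibition above the campaign mean inhibition over all tested compounds plus 3 SD, cut at about 28% in these data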
Hits are given with their value; - = inactive; . = no result given.

SMILES | CR mimetic SO | APOBEC3G inh | APOBEC3A inh | PfG6PD inh | PfM18AAP inh
Cc1ccc(NC(=S)NNc2ncc(C(F)(F)F)cc2Cl)c(C)c1 | - | - | - | - | 28
O=C(Nc1ncn[nH]1)c1cc([N+](=O)[O-])ccc1Cl | - | - | - | - | 30
Cc1cccc(C(=O)Nc2cccc(C(=O)N/N=C/c3ccccn3)c2)c1 | - | - | - | - | -
Cc1nc2sc3c(NCc4ccco4)ncnc3c2c2c1COC(C)(C)C2 | - | - | - | 62 | -
CCCCN=C1NN=C(c2ccc3c(c2)OCCO3)CS1 | - | - | - | - | -
COc1cccc(OCC(=O)N2CCCc3ccccc32)c1 | - | - | - | - | -
O=C1OC(c2ccc(O)cc2)(c2ccc(O)cc2)c2ccccc21 | - | - | - | - | -
COc1cccc(N2C(=O)CC(Nc3ccc(N4CCOCC4)cc3)C2=O)c1 (stereo unspecified) | - | - | - | - | 29
COC(=O)C(=O)C/C(=N/Nc1ncnc2ccccc12)c1ccc(Cl)cc1 | - | - | - | - | -
CCc1ccc(/C=C/C(=O)c2cc(Br)ccc(=O)c2O)cc1 | - | - | - | - | 60
Cc1ccc(-n2c(Cn3c(C)nc4ccccc43)n[nH]c2=S)cc1 | - | - | - | - | 33
O=C(CCC(=O)Nc1ccc(F)cc1)N/N=C/c1ccccc1 | - | - | - | - | -
Cn1c(SCc2n[nH]c(=S)n2-c2ccccc2)nnc1-c1ccccc1 | - | - | - | - | 30
COc1ccc(N2C(=O)C(Cl)=C(Nc3ccccc3O)C2=O)cc1 | - | - | - | - | 29
O=C(NC(NC(=O)c1ccccc1)c1cccc([N+](=O)[O-])c1)c1ccccc1 | - | - | - | - | -
Cc1ccc(Sc2ccc(S(=O)(=O)Nc3ccc(CC(=O)O)cc3)cc2)cc1C | - | - | - | - | .
Cc1ccc(C(=O)Nc2ccc(N3CCOCC3)nc2N2CCOCC2)cc1 | - | - | - | - | 28
O=C(CSc1ncn(-c2ccccc2)n1)Nc1ccc2c(c1)OCCO2 | - | - | - | - | -
COC(=O)c1ccc(/C=N/NC(=O)CC(=O)NC(C)C)cc1 | - | - | - | - | -
CC(NS(=O)(=O)c1cccc(Cl)c1F)[C@H](O)c1ccccc1 (stereo partly specified) | . | . | . | - | .
O=S(=O)(c1cccc(Cn2nnc(-c3ccccc3)n2)c1)N1CCOCC1 | - | - | - | - | .
CC(OC(=O)[C@@H](NC(=O)OCc1ccccc1)C(C)C)C(=O)Nc1ccc(N2CCOCC2)cc1 (stereo partly specified) | . | . | . | - | .
CC(C)OC(=O)N(C)C[C@H]1OCc2cnnn2CCCC(=O)N([C@H](C)CO)C[C@H]1C | . | . | . | - | .
CC1(C)CC(=O)C/C(=N/Nc2nc3ccccc3s2)C1 | - | - | - | - | -
CCN(CC)c1ccc(NS(=O)(=O)c2ccc3c(c2)oc(=O)n3C)c(C)c1 | - | - | - | - | 29
SMILES | CR mimetic SO | APOBEC3G inh | APOBEC3A inh | PfG6PD inh | PfM18AAP inh
N#Cc1ccccc1NC(=O)COc1ccccc1C(=O)Nc1ccccc1 | - | - | - | - | .
C[C@]12CCC(=O)C=C1C=C[C@@H]1[C@@H]2CC[C@@]2(C)[C@H]1CC[C@@]21CCC(=O)O1 | - | - | - | - | -
CCc1ccccc1-n1c(-c2ccncc2)n[nH]c1=S | - | - | - | - | 30
Cc1ccc(Nc2nnns2)cc1C | - | - | - | 59 | -
O=C(O)C1CCc2sc3[nH]c(=S)n(-c4ccccc4)c(=O)c3c21 (stereo unspecified) | - | - | - | - | 31
COc1ccc(/C(C)=N/Nc2ccc(C(=O)O)cc2)c(OC)c1 | - | - | - | - | 29
NC(=O)c1c(N)sc2c1CCCC2 | - | - | - | - | -
O=C(Nc1ccc(F)cc1)c1ccc(S(=O)(=O)N2CCOCC2)o1 | - | - | - | - | -
Oc1ccc(O)c2c1C1c3ccccc3C2c2ccccc21 | - | - | - | . | 81
CCOC(=O)Cc1cn(C(=O)OC(C)(C)C)c2ccccc12 | - | - | - | - | .
COC(=O)[C@@H](c1ccccc1)N(C)S(=O)(=O)c1cccc(S(=O)(=O)N(C)[C@@H](C(=O)OC)c2ccccc2)c1 | - | - | - | - | -
CCNC(=O)CN(c1ccc(Oc2ccccc2)cc1)S(=O)(=O)c1ccccc1 | - | - | - | - | -
CCN1CCN(C2=C(NS(=O)(=O)c3ccc(C)cc3)C(=O)c3ccccc3C2=O)CC1 | - | - | - | - | 31
CN1C(=O)C(=C2CCCCCC2)SC1=S | - | - | - | - | -
